A number with no mark means an inactive call. The rule behind the calls is not given here.
Biological target: Pantothenate synthetase (Mycobacterium tuberculosis (strain ATCC 25618 / H37Rv)) (UniProt P9WIL5)
Assay: Recombinant Mtb pantothenate synthetase (PanC) inhibitors, coupled enzyme, confirmatory (AID 375);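 note: 0% = full reaction with vehicle and 100% = no enzyme background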
Settings: coupled enzyme assay; at 10 µM, stronger effect = higher value

Pantothenate synthetase (Mycobacterium tuberculosis (strain ATCC 25618 / H37Rv)), sequence (P9WIL5 whole entry, looked up): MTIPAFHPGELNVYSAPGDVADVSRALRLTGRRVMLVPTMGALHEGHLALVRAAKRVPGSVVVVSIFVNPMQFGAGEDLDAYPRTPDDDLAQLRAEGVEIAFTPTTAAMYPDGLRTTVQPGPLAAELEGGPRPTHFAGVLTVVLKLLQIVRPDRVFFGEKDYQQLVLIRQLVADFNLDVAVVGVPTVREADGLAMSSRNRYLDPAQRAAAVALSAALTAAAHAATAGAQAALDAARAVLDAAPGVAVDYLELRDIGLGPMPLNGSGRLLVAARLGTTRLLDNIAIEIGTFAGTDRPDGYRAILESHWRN

| SMILES | inhibition [%] |
| --- | --- |
| CC1CCc2cc(F)cc3c(O)c(C(=O)NCC4CCCO4)c(=O)n1c23 (stereo not drawn) | 2 |
| NC(N)=Nc1nc(CSCC/C(N)=N/S(N)(=O)=O)cs1 | 0 |
| Cc1cc(NC(=O)CSc2ccc(Cl)cc2)no1 | 0 |
| Cc1ccc2[nH]c(=O)c3cc(C(=O)NCCN4CCN(C)CC4)sc3c2c1 | 0 |
| O=C(NCc1cccs1)C1CCN(S(=O)(=O)c2cccs2)CC1 | 0 |
| CCCS(=O)(=O)N1CCCC(C(=O)NC(C)c2ccc3c(c2)OCCO3)C1 (stereo not drawn) | 3 |
| Cn1c(SCc2c(F)cccc2Cl)nnc1-c1cccs1 | 0 |
| Cc1cccc(NC(=O)CSc2nnc(-c3ccccc3C)o2)c1 | 0 |
| O=C(Nc1cccc2ncccc12)c1ccc2c(c1)OCCO2 | 0 |
| Cc1ccccc1-c1nc(CN2CCC(C(=O)NC3CCN(Cc4ccccc4)CC3)CC2)c(C)o1 | 0 |
| O=C1CC(c2ccccc2)n2nc(NC(=O)c3ccccn3)nc2N1 (stereo not drawn) | 0 |
| CCn1ncc(Cl)c1C(=O)Nc1ccncc1 | 3 |
| Clc1ccccc1OCCCCn1ccnc1 | 0 |
| COc1cc(N=c2ssnc2Cl)cc(OC)c1 | 1 |
| C=C(C)COc1ccc(-c2n[nH]c(C)c2-c2ccccc2)c(O)c1 | 0 |
| Cc1cc(=O)n2[nH]c(-c3ccc(Cl)cc3)cc2n1 | 0 |
| O=C1CC(=O)N(Cc2cccs2)C(=O)N1 | 0 |
| COc1ccc(Br)cc1CNC(=O)CCc1nc(-c2ccc(C)cc2)no1 | 4 |
